Data as given in the supplement of paper PMC6555819.

Experiments:
Test in all cases: PBM binding z-score (relative to random genomic background probes); higher = stronger binding; sequences stand for … in GC…GCGATTGACAGCGTAGAATGAAGG
[1] = test system: RARb homodimer (NR concentration 270 nM)
Outline: (§1)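 Custom Agilent 4×180K protein-binding microarrays carried double-stranded probes. Their 34-nt variable regions held direct-repeat seeds, single-nucleotide variants, half-site ablations and random human genomic background sequences. Arrays were incubated 1 h with ligand-free nuclear receptor dimers in PBS pH 7.4, 2% milk, 0.02% Triton X-100, 1 mM DTT, 0.2 mg/mL BSA and 0.4 mg/ml salmon testes DNA. Antibodies against each partner (one per run) detected binding, and scanned fluorescence was regression-normalized. Binding z-scores use random background probes as reference.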

[2] = test system: RARg:RXRa (NR concentration 270 nM, RXRa partner concentration 90 nM)
Outline: as §1

[3] = test system: RARg homodimer (NR concentration 270 nM)
Outline: as §1

[4] = test system: RXRa DBDmut IVT, anti-RXR (DBD mutation: RXRa K156A/R161A, NR concentration 90 nM)
Outline: as §1

[5] = test system: RXRa homodimer (NR concentration 180 nM)
Outline: as §1

[6] = test system: THRa:RXRa (NR concentration 90 nM, RXRa partner concentration 90 nM)
Outline: as §1

[7] = test system: THRa homodimer (NR concentration 90 nM)
Outline: as §1

[8] = test system: VDR homodimer (NR concentration 270 nM)
Outline: as §1

| Sequence | PBM binding z-score [1] | PBM binding z-score [2] | PBM binding z-score [3] | PBM binding z-score [4] | PBM binding z-score [5] | PBM binding z-score [6] | PBM binding z-score [7] | PBM binding z-score [8] |
| --- | --- | --- | --- | --- | --- | --- | --- | --- |
| GATACAGGGTCGAGGCCAGAGTACGCGTATTGAT | 1.31 | 1.98 | 1.9 | 0.497 | 2.13 | 1.67 | 0.075 | 0.897 |
| ATCTCTAGGTAACAAGTGCAGTGAAAGAGAGGAC | 0.571 | 0.393 | 0.624 | -0.169 | 0.249 | 1.11 | 0.468 | 0.625 |
| CTACCAAGGTGCACAAGGTCGTTGATTACTATTC | 1.71 | 1.29 | 0.782 | 1.8 | 1.42 | 2.14 | 1.21 | 2.73 |
| CCGAGTAGGTTATGGGGCATCCAGGCAACGGTGA | 0.911 | 0.651 | 0.586 | -0.816 | 0.858 | 0.523 | 0.159 | -0.188 |
| ATCTCTAGGTAAAGATAGTTCGGTGAATGCAAAT | -0.015 | 0.125 | 0.491 | 0.0249 | -0.171 | 0.322 | 0.197 | 0.151 |
| TCTATTAGTTGCAGGGCAACCGACGAGTCCGTTT | 0.506 | 0.104 | 0.0745 | 1.28 | 0.296 | 0.323 | 0.293 | 1.45 |
| TAGCCTAGGTCATTCGGGGGCCAGTATAGAAAGC | 3.39 | 6.55 | 5.25 | 2.13 | 3.58 | 4.17 | 1.48 | 2.32 |
| TCTCGGAGGACACGAAAGGTCAGAGTTCGACATC | 5.05 | 5.04 | 5.71 | 1.45 | 5.12 | 3.77 | 1.57 | 3.65 |
| CCAGACAGGTGAAAGGTAACTGAGTCTGGTACGC | 0.792 | 1.55 | 0.856 | -0.0997 | 2.19 | 0.931 | -0.381 | -0.0816 |
| GATACAGGGTCAGCTAGAGGCCAGAGAATGGAAA | 3.39 | 6.83 | 5.12 | 1.73 | 4.78 | 3.35 | 0.483 | 0.71 |
| CCAGACAGGTGAGAAGGTAACGCAGCCTCGATTA | 0.798 | 0.793 | 0.415 | 0.201 | 0.556 | 0.331 | 0.41 | -0.143 |
| CCACGGAGGACAACAGGAGGTCAGAGCTGCCAGA | 3.72 | 3.61 | 3.45 | 0.466 | 2.08 | 2.8 | 1.28 | 1.48 |
| CCGACTGGAGCAAGGTTACCATAACGCACAGCCA | 1.15 | 0.461 | 0.534 | 0.587 | 0.971 | 1.16 | 0.379 | 0.142 |
| TGAATGAGGTTATAAGATCAGGGCACGTTGCAAA | 1.02 | 1.74 | 1.28 | 0.591 | 2.05 | 2.4 | 0.785 | 0.892 |
| CAAACTAGGTCAAAGGTCAAAGTGGAGCCAACCA | 4.96 | 8.91 | 7.43 | 3.12 | 10.1 | 4.71 | 1.88 | 3.27 |
| GCTAGCAGGCCACTTGGGTCACTCAATGACGGGC | 2.08 | 1.11 | 1.41 | -0.454 | 0.892 | 1.67 | 0.36 | 0.24 |
| ATATGTGGGTTAAGGGTCATTCAGGTTGGTTCGC | 3.84 | 4.83 | 3.59 | 2.43 | 6.27 | 3.62 | 2.41 | 4.82 |
| TCCTATAGGTAATACAGGTGAAAGTCGGCATCTA | 0.461 | 0.471 | 0.243 | 1.05 | 0.757 | 0.883 | 0.298 | -0.333 |
| CCGACTGTGGCAAAGGTTACCATACTCAGTACGA | 2 | 2.04 | 1.17 | 0.804 | 2.6 | 1.4 | 0.0506 | 0.185 |
| CCTCGGAGGACAGAAGGTCCGAGCTGTCCGCTTT | -0.0245 | -0.392 | -0.0646 | 0.0399 | -1.02 | -0.359 | -0.311 | 0.0219 |
| TTACCAAGGTGAAAGGTCGATGATGCACGCCTTG | 2.3 | 3.83 | 2.15 | -0.254 | 4.5 | 3.04 | 0.568 | 0.119 |
| ACAGACAGGTGATGCAGGTAACTCAGGCTATCAT | 0.184 | 0.124 | 0.379 | -0.176 | 0.354 | 0.549 | -0.0382 | -0.22 |
| ACTATTAGTTGAGACGCGGGCAACCGATAGGTTG | -0.0528 | 0.00918 | 0.268 | 0.153 | -0.256 | -0.0691 | -0.769 | 0.135 |
| TCTATTAGTTGAAGGGCAACCAACGAGTCCGTTT | 1.4 | 0.447 | 0.495 | 1.46 | 0.529 | 0.101 | 0.123 | 0.984 |
| TCATATTGGTAAATGCTAGGTGAAAGTCCGATCT | 0.619 | 0.03 | 0.0161 | 1.7 | 0.255 | 0.808 | 0.878 | 0.578 |
| CGTCCAATGTCAGAGAGGTCAGTGAATGCCGAGT | 4.14 | 3.35 | 3.8 | 1.27 | 2.57 | 2.75 | 1.37 | 2.91 |
| AGTCAACGTTCACTAGGTAACGTAAGATTCAGCT | 0.0524 | 0.418 | 0.444 | 0.205 | 0.197 | 0.401 | 0.11 | -0.293 |
| CTTAGCAGGCCAATCTGGGTCACTCAAGGCTTGA | 2.2 | 0.952 | 1.3 | 0.294 | 0.782 | 3.77 | 0.497 | -0.119 |
